Experimental data reported in PubChem BioAssay (NCATS).
Values joined by “and” are separate entries in the source; they are usually repeats but may differ in a detail not shown here. Equal values may be shown once. Results filed as inconclusive are left out. Active and inactive are the calls of the source. The call rests on the fitted dose curve; in most records, active means well fitted cell-killing curve with a large enough effect; inconclusive means small, poorly fitted or top-dose-only effect, or effect the other way; inactive means no such curve, though single readings can be large or run the other way.

Experiment: Cell Viability qHTS for small molecule stabilizers of the endoplasmic reticulum resident proteome (AID 1508629);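 further: compound exposure about 46 h in total before the viability read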
Conditions: cell viability counter-screen, 100 nM thapsigargin for final 4 h
Excerpt: Assay Provider: Brandon K. Harvey Ph.D.
National Institute on Drug Abuse, National Institutes of Health, Baltimore, MD
Endoplasmic reticulum (ER) dysregulation is associated with human pathologies including neurodegenerative, cardiovascular, muscular, and diabetic conditions. Maintenance of ER calcium is critical for functions of the ER and its depletion can lead to loss of ER resident proteins, in a process termed exodosis. Therapeutic compounds capable of attenuating the redistribution of ER proteins under pathological conditions may slow or stop disease progression. To identify such compounds, we performed a quantitative high-throughput screen (qHTS) using the SERCaMP assay, which monitors secretion of ER resident proteins triggered by calcium depletion.
SERCaMP was initially developed as a reporter of ER calcium homeostasis using a Gaussia luciferase with a modified signal peptide and carboxy-terminus (GLuc-SERCaMP), modifications that confer secretion of the reporter in response to ER calcium depletion (Henderson et al., 2014). The assay was used to screen 9,501 compounds, including a collection of drugs approved by the FDA (US), EMA (EU), NHI (Japan), and HC (Canada) regulatory agencies (Huang et al., 2011). Since the SERCaMP reporter reflects the exodosis phenomenon (Trychta et al., 2018a), compounds identified in the screen have the potential to prevent exodosis by different mechanisms such as stabilizing ER calcium or augmenting ERS retrieval.
1. Henderson, M.J., Wires, E.S., Trychta, K.A., Richie, C.T., and Harvey, B.K. (2014). SERCaMP: a carboxy-terminal protein modification that enables monitoring of ER calcium homeostasis. Mol Biol Cell 25, 2828-2839.
2. Huang, R., Southall, N., Wang, Y., Yasgar, A., Shinn, P., Jadhav, A., Nguyen, D.T., and Austin, C.P. (2011). The NCGC pharmaceutical collection: a comprehensive resource of clinically approved drugs enabling repurposing and chemical genomics. Sci Transl Med 3, 80ps16.
3. Trychta, K.A., Back, S., Henderson, M.J., and Harvey, B.K. (2018a). KDEL Receptors Are Differentially Regulated to Maintain the ER Proteome under Calcium Deficiency. Cell Rep 25, 1829-1840 e1826.
SEQUENCE No. (1, 2, 3, etc.); […] (e.g., Cells, Incubation, Reagent, etc.); VALUE and DESCRIPTION.
1; Reagent; 5 uL; 1000 SH-SY5Y cells per wells
3; Compound; 23 nL; Control inhibitor / compound library
5; Reagent; 100 nM; Thapsigargin
7; Reagent; 5 uL; CellTiter-Glo (Promega)
8; Time; 10 min; room temperature
9; Detection; Luminescence; ViewLux imaging system
NOTES (numbers refer to sequence above)
1; SH-SY5Y human neuroblastoma cells stably expressing GLuc-SERCaMP (SH-SY5Y-GLuc-ASARTDL) cells were seeded in 1,536 well white tissue culture treated plates (Corning, Cat# 7464) in DMEM-high glucose-sodium pyruvate (ThermoFisher Scientific, Cat #10569) supplemented with 10% bovine growth serum (Hyclone), 10 U/ml penicillin (Gibco), 10 ug/ml streptomycin (Gibco), and 20 mM HEPES.
2; Assay plates were incubated for 5 hr at 37C in a humidified incubator containing 5% CO2.
3; qHTS libraries (23 nl, final concentrations of 1.53 uM, 7.67 uM, 38.3 uM) or controls (neutral control: DMSO, positive control: dantrolene) were added using a Kalypsis pin-tool Robotic System equipped with 1536 pinheads.
4; Cells were then incubated for 42 hours at 37C, 5% CO2.
5; Thapsigargin was added at 100 nM to deplete ER calcium stores.
6; Cells were incubated for 4 hr (37C, 5% CO2).
7; Cell viability was measured using the CellTiter-Glo Luminescent Cell Viability Assay (Promega). Briefly, an equal volume of reagent was added to each well. Plates were rotated for 2 min.
8; Assay plates were incubated for 10 min at room temperature.
9; Luminescence was measured using a ViewLux CCD imaging system (Perkin Elmer) equipped with clear filters.
On the % scale 0 is the no-effect control and ±100 the full control effect; potency means the concentration at half of the fitted maximal effect.

Row | Structure (SMILES) | max response | Potency
1 | Nc1ccc(Cl)cc1N | 1.89% (inactive) | –
2 | NC1CCc2cc(O)c(O)cc2C1 (stereo unspecified) | 25.8% (inactive) | –
3 | c1ccc2c(CN3CCNCC3)cccc2c1 | 15% (inactive) | –
4 | O=[N+]([O-])c1c2ccccc2cc2ccccc12 | -4.03% (inactive) | –
5 | Clc1ccc(C(c2ccc(Cl)cc2)n2cc[n+](CC(OCc3ccc(Cl)cc3Cl)c3ccc(Cl)cc3Cl)c2)cc1 (stereo unspecified) | -14.7% (inactive) | –
6 | Nc1ccc(N=Nc2ccccc2)cc1 | 1.98% (inactive) | –
7 | Nc1c(Cl)c(Cl)c(Cl)c(Cl)c1Cl | 1.55% (inactive) | –
8 | CNCCc1ccc(O)c(O)c1 | 11.4% (inactive) | –
9 | C/C=C(/C)C(=O)O[C@H]1C(C)=C2[C@H]([C@@H]1OC(=O)CCCCCCC)[C@@](C)(OC(C)=O)C[C@H](OC(=O)CCC)[C@@]1(O)[C@H]2OC(=O)[C@@]1(C)O | – | 251 nM (active) and 224 nM (active)
10 | CC=C(C)C(=O)O[C@H]1C(C)=C2[C@@H]3OC(=O)[C@@](C)(O)[C@@]3(O)[C@@H](OC(=O)CCC)C[C@](C)(OC(C)=O)[C@@H]2[C@@H]1OC(=O)CCCCCCC | – | 282 nM (active)
11 | C[C@H]1CCCC=CC2C[C@H](O)C[C@@H]2[C@H](O)C=CC(=O)O1 (stereo partly specified) | – | 70.8 nM (active)
